Bioassay records as filed in PubChem.
PLC-gamma1 inh: PLC-gamma1 (human) inhibition, primary screen; P19174; purified PLC-gamma1, fluorogenic substrate, fluorescence; inhibition, % at 12.2 µM; 370,000 compounds, 0.84% hits; AID 720700; in the data active = inhibition above about 9.5%
sPLA2-III inh: Blocks human group III sPLA2 activity; Q9NZ20; QFRET BODIPY PC-A2 liposome hydrolysis, fluorescence; inhibition, % at 12.2 µM; 370,000 compounds, 0.56% hits; AID 743126;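 active = inhibition above mean plus 3 SD of compounds lying within the high and low control bounds, cut at about 19% in these data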;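 also: 0% = median of test compound wells and 100% = no enzyme DMSO wells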
ADAM17 inh: inhibits human ADAM17 | recombinant ADAM17, EDANS/DABCYL FRET peptide cleavage | inhibition, % at 6.95 µM | 370,000 compounds, 0.83% hits;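 active = inhibition above the mean of compounds lying between control limits plus 3 SD, set per campaign, cut at about 8.5% in these data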;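 also: 0% = DMSO-only wells as the low control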
proKLK7 act: proKLK7 (human) activation, primary screen. 370,000 compounds, 0.9% hits. AID 652039. purified proKLK7, EDANS-DABCYL substrate fluorescence; 100% is mature enzyme control, 0% vehicle. activation, % at 7 µM;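 active = activation above the mean of all tested compounds plus 3 SD, computed per campaign excluding outliers beyond control limits, cut at about 13% in these data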
Target sequence (P49862 whole entry, looked up): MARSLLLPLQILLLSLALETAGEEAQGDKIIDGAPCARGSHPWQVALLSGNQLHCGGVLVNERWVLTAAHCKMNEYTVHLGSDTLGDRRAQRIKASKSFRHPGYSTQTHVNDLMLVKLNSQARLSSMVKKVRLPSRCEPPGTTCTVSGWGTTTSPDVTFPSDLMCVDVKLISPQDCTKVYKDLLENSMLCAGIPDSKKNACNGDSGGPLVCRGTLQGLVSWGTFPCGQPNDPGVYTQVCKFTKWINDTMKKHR
PLCb3 inh: inhibitors of human phospholipase C beta3; Purified PLC-beta3, fluorogenic substrate, fluorescence; AID 720704; inhibition, % at 12.2 µM; Q01970; 370,000 compounds, 0.18% hits; in the data active = inhibition above about 11%;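 also: 0% = median of compound wells on plate and 100% = full blocker control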
ADAM10 inh: inhibitors of human ADAM10; recombinant ADAM10, EDANS/DABCYL FRET peptide cleavage, 3 h; inhibition, % at 7 µM; 370,000 compounds, 0.62% hits; AID 720582;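 active = inhibition above a per-campaign cutoff equal to the mean of compounds falling between control-based bounds plus 3 SD, cut at about 20% in these data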;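 also: 0% = DMSO wells while the 100% control is not disclosed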
ADAM10 confirm: human ADAM10 inhibition, confirmation; AID 743208; 2,100 compounds, 1% hits; shares compounds with ADAM10 inh; ADAM10 QFRET peptide cleavage, EDANS fluorescence; inhibition, % at 6.95 µM;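 active = inhibition above about 20% chosen separately for each screening run, limit read from the data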;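 also: 0% = DMSO wells and 100% = marimastat wells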
ADAM17 ctr: counter-screen for ADAM10 exosite inhibitors: inhibitors of human ADAM17. 2,100 compounds, 0.5% hits. ADAM17 QFRET peptide cleavage, EDANS fluorescence. AID 743214. inhibition, % at 6.95 µM. shares compounds with ADAM10 inh;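 active = mean triplicate inhibition above the solvent-only control wells' mean plus 3 SD, cut at about 12% in these data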;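 also: 0% = DMSO wells and 100% = marimastat wells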
* marks the source's active call; other numbers are inactive results; / = no result given. The list is not random: actives were taken first. Their share in the collection is about 3.4%.

SMILES | PLC-gamma1 inh | sPLA2-III inh | ADAM17 inh | proKLK7 act | PLCb3 inh | ADAM10 inh | ADAM10 confirm | ADAM17 ctr
CCn1nc(C(=O)OC(C(=O)c2c[nH]c3ccccc23)c2ccccc2)c2ccccc2c1=O (configuration not stated) | 0 | -35 | 7 | -2 | 0 | 24* | 11 | 5
O=C(CSc1nc2ccccc2s1)Nc1ccc(Cl)c(S(=O)(=O)N2CCOCC2)c1 | 0 | -46 | 5 | 1 | 3 | 7 | / | /
CC(C)(C)C(=O)NC1CCCCN(Cc2ccc(Cl)cc2)C1=O (configuration not stated) | 1 | 2 | -2 | 0 | 5 | 6 | / | /
Fc1ccc(-c2n[nH]c(=S)n2N=Cc2ccc(OCc3ccccc3)cc2)cc1 | -3 | -11 | 3 | 0 | -1 | -1 | / | /
Cc1csc(NC(=O)c2cccc(Cn3nc(C)c(Br)c3C)c2)n1 | -4 | -19 | 3 | -2 | -6 | 20* | 4 | 1
CC1CC(=O)C2=C(C1)Nc1ccccc1SC2c1ccc(F)cc1 (configuration not stated) | -13 | -6 | 2 | 1 | -22 | 21* | 4 | 1
COC(=O)c1cc(C(=O)Nc2nnc(CC(C)C)s2)cc([N+](=O)[O-])c1 | 0 | -1 | 2 | 0 | 3 | 0 | / | /
COc1ccc(S[C@]2(C(=O)N3CCN(C(C)=O)CC3)CC(=O)N(C(=O)Nc3ccc(C)c(Cl)c3)[C@@H]2c2ccc(OC)cc2)cc1 | 5 | -9 | 9.5* | 0 | 1 | 20* | 9 | 5
O=C(N/N=C/c1ccc(O)cc1)c1[nH]c2ccc(Br)cc2c1-c1ccccc1 | -133 | -20 | -7 | -12 | -156 | -38 | / | /
COc1ccc(-c2cn[nH]c2-c2ccc(OCc3ccccc3F)cc2O)cc1OC | 6 | -29 | 8 | 0 | 0 | 23* | 10 | 4
Cc1ccc(S(=O)(=O)Nc2ccc(N=Nc3ccc(O)cc3)cc2)cc1 | 7 | -64 | 2 | 0 | 1 | 22* | 2 | 0
O=C(Nc1ccc(Cl)cc1)Nc1ccccc1NS(=O)(=O)c1cccs1 | 9 | -25 | 8 | 0 | 6 | 23* | 4 | 1
O=C(O)c1cccc(S(=O)(=O)NCC(=O)N2CCN(c3ccccn3)CC2)c1 | 1 | 1 | -1 | 0 | 3 | -2 | / | /
Cc1[nH]c2ccccc2c1C(=O)c1c(N)[nH]c(C(=O)c2ccccc2)c1-c1ccc(Cl)cc1 | -12 | 10 | 5 | 0 | -15 | 21* | 8 | 2
COc1ccccc1C(=O)N1CCCC(c2nc(-c3cccs3)no2)C1 (configuration not stated) | -2 | 7 | 2 | 0 | 0 | -11 | / | /
Cc1cc(S(=O)(=O)NCC(c2ccccc2)c2ccccc2)ccc1-n1cnnn1 | 0 | -88 | 5 | 0 | -5 | 20* | 2 | 1
COc1ccc(-n2c(SCC(=O)Nc3ccc(S(=O)(=O)Nc4nccs4)cc3)nnc2-c2ccccc2)cc1 | 1 | -46 | 6 | 0 | 0 | 7 | / | /
Cc1csc(NC(=O)Cc2coc3cc(C)c(C(C)C)cc23)n1 | -2 | -6 | 7 | 0 | -4 | 23* | 7 | 1
O=C(CSc1nc2ccccc2n1Cc1ccccc1Cl)NN=C/C(Br)=C/c1ccccc1 | -1 | -7 | 1 | -1 | -1 | -4 | / | /
COCC#Cc1ccc(CC[C@H]2O[C@H]3CC[C@H](CO)O[C@H]3C[C@H]2n2cc(C(C)(C)O)nn2)cc1 | 0 | -6 | 1 | 1 | 2 | -4 | / | /
Cc1ccccc1Nc1nc(N)nc(COC(=O)c2cccc(S(=O)(=O)NCc3ccccc3)c2)n1 | 6 | -50 | 4 | 0 | -1 | 23* | 2 | 0
C#CCN(C[C@H]1[C@H](OC(=O)NCc2ccco2)[C@H](OC(=O)NCc2ccco2)C[C@H]2C(=O)N(c3ccccc3)C(=O)[C@@H]12)S(=O)(=O)c1ccc(C)cc1 | 2 | -16 | 8 | 1 | 2 | 21* | 8 | 2
O=C(NC1CCCCN(Cc2cccc(Cl)c2)C1=O)c1ccccn1 (configuration not stated) | 0 | -3 | 3 | 1 | -1 | -4 | / | /
COc1ccc(NC(=O)CSc2nc3c([nH]c4ccccc43)c(=O)n2C)cc1 | 1 | 0 | 0 | 0 | 4 | 57* | 4 | 0
Cc1n[nH]c(C)c1S(=O)(=O)NCCc1ccccc1 | 5 | 4 | 3 | 0 | 6 | 1 | / | /
SMILES | PLC-gamma1 inh | sPLA2-III inh | ADAM17 inh | proKLK7 act | PLCb3 inh | ADAM10 inh | ADAM10 confirm | ADAM17 ctr
Cc1ccc(C2(CCNCc3ccc(N(C)C)cc3)CCOC(C(C)C)C2)cc1 (configuration not stated) | 8 | -6 | 5 | 1 | 5 | 8 | / | /
Cc1cc(C(=O)OC(C(=O)Nc2ccc(C)c(Cl)c2)c2ccccc2)c(C)o1 (configuration not stated) | 0 | -10 | 7 | -1 | -1 | 22* | 5 | 3
CCOC(=O)c1c(NC(=O)CSc2nnnn2C)sc(C)c1-c1ccc(C)cc1 | 0 | -53 | 6 | 1 | -5 | 26* | 9 | 3
COP(=O)(OC)C(Cc1ccccc1)NC(=O)CNC(=O)OCc1ccccc1 (configuration not stated) | -1 | -1 | -3 | 0 | 1 | 1 | / | /
Cc1oc(-c2ccccc2)cc1C(=O)Nc1ccc(N(C)C)cc1 | -5 | 6 | 7 | 1 | -7 | 22* | 7 | 4
CCOC(=O)CCc1c(C)nc2ncnn2c1C | 3 | 4 | -1 | 0 | 2 | 7 | / | /
Cc1ccc(S(=O)(=O)Nc2ccccc2-c2ccccc2NS(=O)(=O)c2ccc(C)cc2)cc1 | 0 | -66 | 5 | -1 | -2 | 21* | 0 | 0
C[C@H](NC(=O)c1[nH]cnc1C(=O)Nc1ccccc1)c1ccccc1 | 0 | -3 | 6 | 0 | -2 | 14 | / | /
COc1ccc(Cl)cc1NS(=O)(=O)c1ccc(S(=O)(=O)N2CCCC2)cc1 | 4 | -23 | 2 | 0 | 1 | 20* | 1 | 0
CCCc1cn(-c2ccc3c(c2)[C@@]2(CC(=O)N(C)C2c2ccccc2)C(=O)N3CC(C)C)nn1 (some centres not stated) | 2 | 0 | 0 | 0 | 2 | -3 | / | /
